# Assay results published in PubChem BioAssay AID1053173 (Broad Institute, 2014).
# Out of some 1,500 compounds screened, about 390 (26%) were called active. No rule for the calls is given here. The list is a sample of the results. Results with a measured potency or affinity are listed apart.
# Biological target: Histone-lysine N-methyltransferase NSD2 (Homo sapiens) (UniProt O96028)
# Assay: blockers of NSD2 H4 peptide methylation – biochemical, AlphaScreen, cherry-picked samples, dose response (AID 1053173)
# Conditions: 120 min; series mostly up to 10 µM
# Sequence of Histone-lysine N-methyltransferase NSD2 (Homo sapiens) (O96028 whole entry, looked up): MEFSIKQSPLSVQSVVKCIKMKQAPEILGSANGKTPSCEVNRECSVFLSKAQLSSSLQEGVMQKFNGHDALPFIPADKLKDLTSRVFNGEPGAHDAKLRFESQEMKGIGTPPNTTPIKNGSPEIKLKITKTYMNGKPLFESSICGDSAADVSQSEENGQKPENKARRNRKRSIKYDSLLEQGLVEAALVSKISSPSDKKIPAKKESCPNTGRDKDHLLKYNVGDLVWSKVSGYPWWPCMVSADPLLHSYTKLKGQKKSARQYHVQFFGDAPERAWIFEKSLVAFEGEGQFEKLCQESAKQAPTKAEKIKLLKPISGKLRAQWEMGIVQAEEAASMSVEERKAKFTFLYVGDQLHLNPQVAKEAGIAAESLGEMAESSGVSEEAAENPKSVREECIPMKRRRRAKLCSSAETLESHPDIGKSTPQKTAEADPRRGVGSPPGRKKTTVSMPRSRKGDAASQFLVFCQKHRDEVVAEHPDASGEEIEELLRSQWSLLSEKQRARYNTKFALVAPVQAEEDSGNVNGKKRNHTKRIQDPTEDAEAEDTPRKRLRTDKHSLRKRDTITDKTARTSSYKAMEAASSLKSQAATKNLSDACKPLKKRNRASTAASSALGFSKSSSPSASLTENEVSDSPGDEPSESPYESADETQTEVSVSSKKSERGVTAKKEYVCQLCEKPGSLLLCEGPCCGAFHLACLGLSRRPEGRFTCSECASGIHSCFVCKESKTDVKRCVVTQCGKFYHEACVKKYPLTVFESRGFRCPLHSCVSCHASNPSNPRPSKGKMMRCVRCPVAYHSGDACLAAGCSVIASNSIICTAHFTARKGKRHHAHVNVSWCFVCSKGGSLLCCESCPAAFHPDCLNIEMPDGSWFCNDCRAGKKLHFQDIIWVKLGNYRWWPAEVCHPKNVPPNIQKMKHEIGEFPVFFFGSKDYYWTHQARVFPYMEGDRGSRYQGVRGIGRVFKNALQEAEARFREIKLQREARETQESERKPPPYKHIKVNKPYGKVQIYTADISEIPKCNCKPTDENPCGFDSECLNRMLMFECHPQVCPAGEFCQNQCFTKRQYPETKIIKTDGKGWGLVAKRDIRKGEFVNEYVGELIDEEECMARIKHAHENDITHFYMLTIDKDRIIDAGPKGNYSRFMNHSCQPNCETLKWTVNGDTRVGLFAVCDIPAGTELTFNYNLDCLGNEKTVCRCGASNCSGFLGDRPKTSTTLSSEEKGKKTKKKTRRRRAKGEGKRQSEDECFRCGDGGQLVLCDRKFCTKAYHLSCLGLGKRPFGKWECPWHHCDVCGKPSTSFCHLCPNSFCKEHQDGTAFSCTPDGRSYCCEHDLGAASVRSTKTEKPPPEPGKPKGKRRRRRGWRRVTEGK
row,SMILES,outcome
1,Cn1c(=O)cc(SCC(=O)N2CCOCC2)c2ccc(Cl)cc21,inactive
2,O=S(=O)(Nc1nc(-c2ccco2)c(-c2ccco2)s1)c1ccc(F)cc1F,inactive
3,O=C(COC(=O)c1cc(S(=O)(=O)N2CCOCC2)ccc1F)c1ccc[nH]1,inactive
4,CCN(CC)C(=O)c1cc([N+](=O)[O-])cc2c1-c1ccc([N+](=O)[O-])cc1C2=C(C#N)C#N,inactive
5,CC(=O)c1cc(-c2ccccc2)n(CC(=O)NC2CCCCC2)c1C,inactive
6,COc1ccc(-c2c3c(nc4sc(C(=O)Nc5cc(C)on5)c(N)c24)CCC3)cc1,inactive
7,N=C1SCC(=O)N1c1ncc(Cc2cccc(Cl)c2)s1,inactive
8,Cc1cccc(OCCC(=O)Nc2ccccc2C(N)=O)c1,inactive
9,COC(=O)c1c(SCC(=O)Nc2ccc(C)c(C)c2)nc(=O)[nH]c1C,inactive
10,CCOC(=O)c1cc(-c2ccc(F)cc2)nc2c1c(=O)[nH]c(=O)n2Cc1ccccc1,inactive
11,CCn1cnc2c1c(=O)n(CC(=O)O)c(=O)n2Cc1ccccc1,inactive
12,Cc1c(C)n(Cc2ccccc2)c2ccc(C(=O)OCCCN(C)C)cc12,inactive
13,Cc1cc(=O)n(Cc2ccccc2)c(O)c1C#N,inactive
14,CCOC(=O)c1c(C)[nH]c(C)c1C(=O)COC(=O)[C@@H]1CCCN1S(=O)(=O)c1ccc(Cl)cc1,inactive
15,COc1ccc(S(=O)(=O)N(C)CC(=O)NCCN2CCOCC2)cc1Cl,inactive
16,c1ccc(CCN2CN=C(Nc3nc4ccccc4s3)NC2)cc1,inactive
17,O=C1CC2(CCCCC2)CC(=O)N1CCc1ccccc1,inactive
18,Nc1ccc(N=Nc2ccccc2O)c(N)c1,inactive
19,O=C(OCc1ccc(Cl)c(Cl)c1)c1cccnc1Cl,inactive
20,CCN1CCN(CCCNC(=O)c2ccc3c(c2)NC(=O)/C(=C\c2cccc(C)c2)S3)CC1,inactive
21,O=C(CN1CCOCC1)Nc1ccc(Oc2ccccc2)cc1,inactive
22,O=C(O)C=C1C2CC3CC(C2)CC1C3,inactive
23,COC(=O)CC1=NN(c2ccc(OC)cc2)C(=O)/C1=C\c1ccc(Cl)cc1,inactive
24,Nc1nonc1C(=O)N/N=C/c1cc2c(cc1[N+](=O)[O-])OCO2,inactive
25,CC(C)(C)C(=O)NC1CC2CCCC(C1)N2C(=O)Nc1ccc(Cl)cc1 (stereo not given),inactive
26,COc1ccc2c(C#N)c3ccccn3c2c1,inactive
27,COc1ccc(-c2cn[nH]c2N)cc1,inactive
28,CN(C)CCCN1C(=O)c2cccc3c([N+](=O)[O-])ccc(c23)C1=O,inactive
29,COc1ccc(NS(=O)(=O)c2cccc(C(=O)N3CCCCCC3)c2)cc1,inactive
30,O=C1CC(=O)Nc2cc(S(=O)(=O)Nc3ccc(Cl)c(C(F)(F)F)c3)ccc2N1,inactive
